In PubChem BioAssay (EPA / NIEHS) one finds outcome and AC50 data, which are given here for 23 molecules.

As a reminder, the AC50 is the midpoint of the concentration-response curve, whichever way the signal moves.

Active and inactive are the calls of the source. How the source made its calls: active means hit-call score of the fitted dose curve at least 0.9, where 1 is the maximum; inactive means score below 0.9.

Assay [1] is described as follows: ATG_GLI_CIS: Attagene CIS-FACTORIAL HepG2 Assay for human Zinc Finger Protein GLI1 (AID 2282945). Conditions: HepG2, Attagene cis-factorial reporter mRNA, GLI element; actives raise or lower the signal. The gist of the method:
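Transiently transfected HepG2 cells report endogenous transcription factor activity via cis-element-driven reporter units. After 24 h compound exposure, reporter mRNA was measured by RT-PCR with capillary electrophoresis; bidirectional fitting against DMSO baseline.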

For assay [2], the target named is Bile acid receptor (Homo sapiens) (UniProt Q96RI1). In words: ATG_IR1_CIS: Attagene CIS-FACTORIAL HepG2 Assay for human Nuclear Receptor Subfamily 1 Group H Member 4 (NR1H4), IR1 submotif (AID 2282946). The settings on record: IR1 reporter transcription, actives raise or lower the signal. In short, it runs like this: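 Fluorescence of capillary-separated, HpaI-digested RT-PCR reporter products gave IR1-element mRNA induction in HepG2 cells 24 h after dosing. Endogenous transcription factors drove the cis-regulated reporters; activity was fitted bidirectionally against DMSO.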

Assay [3] in a line: ATG_GRE_CIS: Attagene CIS-FACTORIAL HepG2 Assay for human Glucocorticoid Response Elements (GRE) (AID 2282947). The settings on record: HepG2 GRE cis-reporter, Attagene multiplex mRNA; actives raise or lower the signal. The gist of the method: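 Read-out: fluorescent reporter-transcript fragments separated by capillary electrophoresis after RT-PCR. Transiently transfected HepG2 cells carrying cis-element-driven reporter units were dosed for 24 h; gain or loss of signal fitted against DMSO control.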

A short description of assay [4]: ATG_ISRE_CIS: Attagene CIS-FACTORIAL HepG2 Assay for human Interferon Regulatory Factor 1 (IRF1) binding to an Interferon-Stimulated Response Element (ISRE) (AID 2282948). Conditions: HepG2 ISRE cis-reporter (Attagene), mRNA transcription readout; actives raise or lower the signal. The gist of the method:
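Read-out: fluorescent RT-PCR products resolved by capillary electrophoresis, reporting endogenous transcription factor activity via ISRE-driven reporter mRNA in transfected HepG2 cells dosed for 24 h; gain or loss fitted relative to DMSO.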

The nature of assay [5]: ATG_M_32_CIS: Attagene CIS-FACTORIAL HepG2 Assay for M32 Transcription Factor (Internal Marker) (AID 2282949).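 Further: background control marker of the multiplexed CIS panel rather than a real target.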 Conditions: HepG2 Attagene cis-factorial M32 reporter, mRNA; actives raise or lower the signal. The gist of the method:
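Using DMSO as baseline, bidirectional curve fits were applied to reporter mRNA signals. These came from transiently transfected HepG2 cells exposed for 24 h, with RNA analysed by RT-PCR, FAM primer extension, HpaI digestion and CE.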

A short description of assay [6]: ATG_M_06_CIS: Attagene CIS-FACTORIAL HepG2 Assay for M06 Transcription Factor (Internal Marker) (AID 2282950). The settings on record: HepG2 Attagene CIS-FACTORIAL M06 internal marker reporter; actives raise or lower the signal. In short, it runs like this:
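One of many multiplexed endpoints: HepG2 reporter mRNA after 24 h dosing, detected by RT-PCR and capillary electrophoresis fluorescence; gain or loss of signal analysed against DMSO.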

Assay [7] concerns the target Hypoxia-inducible factor 1-alpha (Homo sapiens) (UniProt Q16665). In words: ATG_HIF1a_CIS: Attagene CIS-FACTORIAL HepG2 Assay for human Hypoxia Inducible Factor 1 (HIF1A) (AID 2282951). The settings on record: HepG2 Attagene cis-factorial HIF1a reporter transcription; actives raise or lower the signal. In short, it runs like this: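 Activity is fitted in both directions relative to DMSO. Reporter transcripts are read by RT-PCR, fluorescent primer extension and capillary electrophoresis after 24 h chemical treatment. The cells are HepG2 carrying transiently transfected cis-element-driven reporter units responding to endogenous factors.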

In assay [8] the target is Hepatocyte nuclear factor 6 (Homo sapiens) (UniProt Q9UBC0). In words: ATG_HNF6_CIS: Attagene CIS-FACTORIAL HepG2 Assay for human Hepatocyte Nuclear Factor 6 (HNF6) (AID 2282952). Conditions: HepG2 Attagene cis-factorial HNF6 reporter transcription; actives raise or lower the signal. The gist of the method: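 Using cis-element reporters in HepG2 liver cells, the assay tracks endogenous factor-driven transcription 24 h post-dosing. Signal comes from 6-FAM-labelled, HpaI-digested RT-PCR fragments, with gain or loss scored against DMSO.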

The target of assay [9] is Heat shock factor protein 1 (Homo sapiens) (UniProt Q00613). In words: ATG_HSE_CIS: Attagene CIS-FACTORIAL HepG2 Assay for human Heat Shock Transcription Factor 1 (HSE) (AID 2282953). Conditions: HepG2 HSE cis-reporter, Attagene RNA transcription; actives raise or lower the signal. The gist of the method: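 Using HepG2 with transfected cis-driven reporter constructs, compound effects on endogenous factor activity are scored as reporter mRNA change at 24 h. Detection: RT-PCR, HpaI digestion, capillary electrophoresis; bidirectional fitting to DMSO.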

The nature of assay [10]: ATG_MRE_CIS: Attagene CIS-FACTORIAL HepG2 Assay for human Metal Responsive Element (MRE) (AID 2282954). Conditions: HepG2 MRE cis-reporter transcription, Attagene multiplex; actives raise or lower the signal. In short, it runs like this:
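RT-PCR/capillary electrophoresis readout of reporter mRNA, 24 h post-dosing, in HepG2 cells transfected with multiplexed cis-regulated reporter constructs. Gain or loss of signal fitted bidirectionally against DMSO baseline.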

Sequence of Hepatocyte nuclear factor 6 (Homo sapiens) (Q9UBC0 whole entry, looked up, the tested form may be a part): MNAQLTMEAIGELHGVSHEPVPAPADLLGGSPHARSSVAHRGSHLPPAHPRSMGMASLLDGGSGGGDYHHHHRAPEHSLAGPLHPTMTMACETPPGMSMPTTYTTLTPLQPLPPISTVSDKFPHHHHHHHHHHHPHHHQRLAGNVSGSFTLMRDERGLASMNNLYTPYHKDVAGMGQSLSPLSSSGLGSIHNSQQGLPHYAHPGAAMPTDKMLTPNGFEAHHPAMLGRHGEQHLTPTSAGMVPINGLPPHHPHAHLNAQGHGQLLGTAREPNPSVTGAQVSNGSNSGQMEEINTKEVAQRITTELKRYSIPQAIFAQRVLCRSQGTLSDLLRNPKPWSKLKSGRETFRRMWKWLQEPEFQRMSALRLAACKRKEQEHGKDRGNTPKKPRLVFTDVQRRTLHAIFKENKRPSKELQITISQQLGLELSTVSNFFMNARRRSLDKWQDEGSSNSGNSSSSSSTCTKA
Sequence of Hypoxia-inducible factor 1-alpha (Homo sapiens) (Q16665 whole entry, looked up): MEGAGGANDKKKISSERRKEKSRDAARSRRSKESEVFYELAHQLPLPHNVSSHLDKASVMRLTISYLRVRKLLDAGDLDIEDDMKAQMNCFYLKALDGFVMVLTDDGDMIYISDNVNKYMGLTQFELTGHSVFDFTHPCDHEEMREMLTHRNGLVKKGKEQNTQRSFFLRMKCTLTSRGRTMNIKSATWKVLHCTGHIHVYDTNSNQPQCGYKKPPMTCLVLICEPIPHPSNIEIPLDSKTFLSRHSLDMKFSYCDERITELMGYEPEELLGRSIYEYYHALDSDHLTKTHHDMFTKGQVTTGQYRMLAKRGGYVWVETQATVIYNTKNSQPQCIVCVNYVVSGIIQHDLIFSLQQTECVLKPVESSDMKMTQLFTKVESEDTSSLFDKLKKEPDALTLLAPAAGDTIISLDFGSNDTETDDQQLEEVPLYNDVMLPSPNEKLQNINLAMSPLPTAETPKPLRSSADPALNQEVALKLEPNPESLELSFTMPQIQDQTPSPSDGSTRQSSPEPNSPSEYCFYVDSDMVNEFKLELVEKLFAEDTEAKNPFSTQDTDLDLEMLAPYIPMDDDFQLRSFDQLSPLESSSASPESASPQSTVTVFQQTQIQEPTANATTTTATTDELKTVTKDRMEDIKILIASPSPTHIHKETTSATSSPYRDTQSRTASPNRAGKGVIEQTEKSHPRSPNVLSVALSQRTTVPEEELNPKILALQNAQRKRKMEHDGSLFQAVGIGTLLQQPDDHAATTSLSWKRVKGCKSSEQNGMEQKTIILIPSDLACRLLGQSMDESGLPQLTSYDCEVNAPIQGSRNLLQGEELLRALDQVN
Sequence of Heat shock factor protein 1 (Homo sapiens) (Q00613 whole entry, looked up): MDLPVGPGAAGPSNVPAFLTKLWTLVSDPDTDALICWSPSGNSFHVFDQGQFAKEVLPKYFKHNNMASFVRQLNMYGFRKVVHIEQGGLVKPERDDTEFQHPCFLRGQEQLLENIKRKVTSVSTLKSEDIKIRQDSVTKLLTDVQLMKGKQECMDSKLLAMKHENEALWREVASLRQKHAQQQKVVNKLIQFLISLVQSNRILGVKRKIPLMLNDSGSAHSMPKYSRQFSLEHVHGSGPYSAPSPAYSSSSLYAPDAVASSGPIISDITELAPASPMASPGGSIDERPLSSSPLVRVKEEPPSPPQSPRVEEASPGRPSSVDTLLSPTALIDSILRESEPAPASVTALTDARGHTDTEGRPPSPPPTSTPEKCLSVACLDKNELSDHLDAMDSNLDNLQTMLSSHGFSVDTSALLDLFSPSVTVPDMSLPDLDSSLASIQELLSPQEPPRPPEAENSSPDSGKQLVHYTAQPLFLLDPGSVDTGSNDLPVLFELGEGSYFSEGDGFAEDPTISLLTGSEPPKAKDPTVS
Sequence of Bile acid receptor (Homo sapiens) (Q96RI1 whole entry, looked up): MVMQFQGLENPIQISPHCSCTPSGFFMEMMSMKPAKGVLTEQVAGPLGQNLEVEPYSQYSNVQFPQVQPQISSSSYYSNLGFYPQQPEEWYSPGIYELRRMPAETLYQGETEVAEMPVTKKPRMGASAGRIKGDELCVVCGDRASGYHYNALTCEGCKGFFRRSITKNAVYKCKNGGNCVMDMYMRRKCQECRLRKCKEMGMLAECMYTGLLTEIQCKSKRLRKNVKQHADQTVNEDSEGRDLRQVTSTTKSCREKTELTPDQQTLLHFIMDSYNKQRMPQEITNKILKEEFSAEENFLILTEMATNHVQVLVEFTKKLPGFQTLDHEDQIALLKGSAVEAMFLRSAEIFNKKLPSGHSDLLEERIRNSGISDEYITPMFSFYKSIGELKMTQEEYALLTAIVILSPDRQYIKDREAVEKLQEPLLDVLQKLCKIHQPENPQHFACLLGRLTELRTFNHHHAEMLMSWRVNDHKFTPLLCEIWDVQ

As to `Brc1nc2ccccc2s1`, the molecule was classed as inactive in assay [1], in assay [2], in assay [3], in assay [4], in [5] and in assay [6]. The molecule was called inactive in assay [8] and in [10]. In addition, the AC50 in assay [7] is 125 µM (active); in assay [9], 89.7 µM (active).

Turning to `O=S(=O)(OCC(F)(F)F)C(F)(F)C(F)(F)C(F)(F)C(F)(F)F`, the result in assay [1], in assay [2], in assay [3], in [5], in assay [6] and in assay [7] was inactive. Further, the molecule was classed as inactive in [8], in assay [9] and in assay [10]. The AC50 in assay [4] is 63.2 µM (active).

Regarding `CCN(CC)c1ccc2c(c1)Oc1cc(N(CC)CC)ccc1C21OC(=O)c2ccccc21`, the molecule was classed as inactive in assay [1], in [2], in [3], in [5], in [6] and in assay [7]. For the same molecule, the result in assay [8], in [9] and in assay [10] was inactive. In addition, the AC50 in assay [4] was 55.3 µM (active).

Consider `N#Cc1ccccc1O`, for which the call in [1], in [2], in [3], in [4], in assay [5] and in assay [6] was inactive. The result in [7], in assay [8], in assay [9] and in assay [10] was inactive.

Take `O=C1C=CC(=O)N1c1ccccc1`: the molecule was called inactive in assay [1], in assay [2], in assay [3], in assay [4], in assay [5] and in assay [6]. Besides, the molecule was classed as inactive in assay [7], in assay [8], in [9] and in assay [10].

In the case of `Nc1c(Br)cc([N+](=O)[O-])cc1Br`, the call in assay [1], in [2], in [3], in assay [4], in assay [5] and in [6] was inactive. For the same molecule, the result in assay [7], in assay [8], in [9] and in [10] was inactive.

On to `O=C1OC(=O)c2ccc3c4c(ccc1c24)C(=O)OC3=O`, for which the result in [1], in assay [2], in assay [3], in assay [4], in [5] and in [6] was inactive. Further, the molecule was classed as inactive in assay [7], in assay [8], in assay [9] and in assay [10].

Consider `Oc1ccc(C2(c3ccc(O)c(C4CCCCC4)c3)CCCCC2)cc1C1CCCCC1`, for which the outcome in [1], in assay [2], in assay [5], in [6], in [7] and in assay [8] was inactive. In addition, the concentration at half-maximal activity (AC50) was 33.4 µM (active) in assay [3], 55.9 µM (active) in assay [4], 8.18 µM (active) in assay [9] and 11.1 µM (active) in assay [10].

For `Nc1cc([N+](=O)[O-])cc(Cl)c1O`, the outcome in assay [1], in [2], in assay [3], in assay [4], in assay [5] and in assay [6] was inactive. For the same molecule, the molecule was classed as inactive in assay [7], in assay [8], in assay [9] and in assay [10].

For `OCC(F)(F)C(F)(F)C(F)(F)CO`, the result in [1], in [2], in assay [3], in assay [4], in assay [5] and in assay [6] was inactive. The result in [7], in [8], in assay [9] and in [10] was inactive.

Take `CCc1cccc(C)c1N(C(=O)C(=O)O)C(C)COC` (stereo not given): the molecule was classed as inactive in assay [1], in assay [2], in assay [3], in [4], in assay [5] and in assay [6]. Besides, the outcome in assay [7], in [8], in [9] and in [10] was inactive.

On to `CCCCOC(=O)C(C)O` (stereo not given), for which the molecule was called inactive in assay [1], in [2], in [3], in assay [4], in [5] and in assay [6]. In addition, the molecule was classed as inactive in assay [7], in assay [8], in assay [9] and in assay [10].

Take `O=C(Cl)c1ccc(Cl)cc1Cl`: the call in [1], in assay [2], in [3], in assay [4], in [5] and in [6] was inactive. Moreover, the call in [7], in [8] and in [10] was inactive. Besides, the half-maximal activity concentration (AC50) in assay [9] was 163 µM (active).

In the case of `FC(F)(F)C(F)(F)C(F)(F)C(F)(F)C(F)(F)C(F)(F)C(F)(F)CCI`, the molecule was classed as inactive in assay [1], in [2], in [3], in [4], in [5] and in [6]. Moreover, the call in assay [7], in assay [8], in assay [9] and in assay [10] was inactive.

Regarding `CN(C(=O)C(F)(F)C(F)(F)C(F)(F)F)[Si](C)(C)C`, the call in assay [1], in assay [2], in [3], in [4], in assay [5] and in assay [6] was inactive. For the same molecule, the molecule was classed as inactive in assay [7], in assay [8], in [9] and in assay [10].

On to `Cc1cc(C)c(O)c(C(C)(C)C)c1`, for which the molecule was classed as inactive in [1], in assay [2], in assay [3], in assay [4], in [5] and in [6]. Moreover, the outcome in [7], in [8], in assay [9] and in [10] was inactive.

Take `C[C@]12CC[C@H]3C(=CCc4cc(O)ccc43)[C@@H]1CCC2=O`: the result in assay [1], in [2], in [3], in assay [4], in [5] and in assay [6] was inactive. In addition, the outcome in [7], in [8], in assay [9] and in [10] was inactive.

As to `CSc1ccc(O)cc1C`, the call in assay [1], in assay [2], in [3], in [4], in assay [5] and in assay [6] was inactive. For the same molecule, the call in [7], in [8], in [9] and in assay [10] was inactive.

With `O=S(=O)(O)CCC(F)(F)C(F)(F)C(F)(F)C(F)(F)C(F)(F)C(F)(F)C(F)(F)C(F)(F)F`, the result in assay [1], in assay [3], in assay [4], in assay [5], in assay [6] and in assay [7] was inactive. The result in assay [8], in assay [9] and in assay [10] was inactive. For the same molecule, in assay [2], the AC50 was 39.9 µM (active).

Take `C[Si](Cl)(Cl)CCC(F)(F)C(F)(F)C(F)(F)C(F)(F)C(F)(F)C(F)(F)F`: the molecule was called inactive in [1], in [2], in [3], in assay [4], in assay [5] and in assay [6]. In addition, the molecule was classed as inactive in assay [7], in assay [8], in assay [9] and in assay [10].

Regarding `CC(C)(C)c1cc(CCC(=O)NCCCCCCNC(=O)CCc2cc(C(C)(C)C)c(O)c(C(C)(C)C)c2)cc(C(C)(C)C)c1O`, the outcome in assay [1], in assay [2], in assay [3], in assay [4], in [5] and in [6] was inactive. The result in assay [7], in [8], in assay [9] and in [10] was inactive.

With `CCOC(=O)CC(=O)C(F)(F)C(F)(F)F`, the outcome in assay [1], in [2], in assay [3], in assay [4], in [5] and in assay [6] was inactive. The molecule was called inactive in assay [7], in assay [8], in assay [9] and in assay [10].

`CCCC(=O)OCC(COC(=O)CCC)OC(=O)CCC`: the result in [1], in assay [2], in [3], in assay [5], in assay [6] and in assay [7] was inactive. In addition, the call in [8], in assay [9] and in assay [10] was inactive. Besides, the AC50 in [4] was 53 µM (active).
